# Assay results reported in PubChem BioAssay AID778 (Sanford-Burnham Center for Chemical Genomics, 2007).
# About 20,000 (21%) of roughly 96,000 compounds were called active.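 Rule for the calls: active = CYP2C19 inhibition above a set limit at 5 µM in the primary screen (cut at about 50% in these data); inactive = the rest.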 Not all results are given here.
# Target: Cytochrome P450 2C19 (Homo sapiens) (UniProt P33261)
# Assay: blockers of cytochrome P450 2C19 activity – biochemical, luminescence, ADME assay, primary screen (AID 778);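 note: plate controls were negative control wells for no effect and 2.5 mM tranylcypromine positive control for full effect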
# Conditions: CYP2C19 Supersomes, luciferin-H EGE luminescence, 30 min; at 5 µM; active compounds read high
# Cytochrome P450 2C19 (Homo sapiens), sequence (P33261 whole entry, looked up): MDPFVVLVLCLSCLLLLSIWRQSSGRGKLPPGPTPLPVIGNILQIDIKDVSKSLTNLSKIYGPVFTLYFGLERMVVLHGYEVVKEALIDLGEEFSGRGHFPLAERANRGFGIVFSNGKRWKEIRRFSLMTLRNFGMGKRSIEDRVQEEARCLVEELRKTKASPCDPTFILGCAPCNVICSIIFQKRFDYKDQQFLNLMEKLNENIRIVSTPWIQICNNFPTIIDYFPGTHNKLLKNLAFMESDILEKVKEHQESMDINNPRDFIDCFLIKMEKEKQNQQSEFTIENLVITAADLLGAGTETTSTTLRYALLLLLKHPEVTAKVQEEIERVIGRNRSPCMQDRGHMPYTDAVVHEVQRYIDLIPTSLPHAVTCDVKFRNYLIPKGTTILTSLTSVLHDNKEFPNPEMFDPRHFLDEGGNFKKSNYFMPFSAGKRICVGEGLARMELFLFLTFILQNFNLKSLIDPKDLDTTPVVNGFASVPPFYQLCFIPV
row,Structure (SMILES),inhibition
1,N#C/C=C\Oc1ccc(Cl)cc1N,-2.6% (inactive)
2,O=C(COc1ccc(F)cc1)N(CC1=CCS(=O)(=O)C1)c1ccccc1,-5.1% (inactive)
3,COc1cccc2c1OCC(C(=O)NCc1ccc(Cl)cc1Cl)=C2,28.2% (inactive)
4,O=S(=O)(Cc1cc(Sc2ccccc2)nc(-c2ccccc2)n1)c1ccccc1,50.5% (active)
5,Cc1cccc(-n2c(O)c(C=Nc3ccccc3N)c(=O)[nH]c2=O)c1,-2.2% (inactive)
6,O=C(c1ccc2c(c1)OCCO2)C1CCN(S(=O)(=O)c2cccc(F)c2)CC1,35.4% (inactive)
7,O=C(c1ccccc1-c1ccccc1)N1CCOCC1,10.3% (inactive)
8,O=c1nc2s/c(=C\c3ccco3)c(=O)n2nc1Cc1ccccc1,-5.5% (inactive)
9,CCCc1[nH]nc2c1C(c1ccc(Br)s1)C(C#N)=C(N)O2 (configuration not stated),34.4% (inactive)
10,COCCOC(=O)c1sc(=S)n(CCOC)c1N,47.6% (inactive)
11,CC(C)OC(=O)c1sc2nc3c(cc2c1N)C(=O)CCC3,7.1% (inactive)
12,COC(=O)/C(=C\Nc1ccccc1)NC(=O)c1ccc(Cl)cc1Cl,49% (inactive)
13,CCOCC(=O)Nc1cc(OC)c(Cl)cc1OC,29.8% (inactive)
14,COc1cc(NS(=O)(=O)c2ccc(N=Cc3c(C)[nH]n(-c4ccccc4)c3=O)cc2)nc(OC)n1,-18% (inactive)
15,O=C(COc1ccc(Cl)cc1)NCCC1=CCCCC1,26.8% (inactive)
16,C=CCn1c(CC(=O)Nc2cccc(OC)c2)nnc1SCC(=O)NC1CCCCC1,-6% (inactive)
17,COC(=O)c1cn(CC(=O)NCc2cccs2)c2ccccc12,71.1% (active)
18,CC(C)c1ccc(N2CCN(C(=O)c3ccccc3NC(=O)/C=C(\C(=O)O)c3ccccc3)CC2)cc1,21.7% (inactive)
19,CCOC(=O)C1=C(CN2CCc3ccccc32)NC(=O)NC1c1cccc([N+](=O)[O-])c1 (configuration not stated),63.5% (active)
20,Cc1ccc(O)c(NC(=O)COc2cc(C)ccc2C)c1,-2.7% (inactive)
21,O=C(Cc1ccccc1)N/N=C/c1ccc(Cl)cc1Cl,7.9% (inactive)

row,Structure (SMILES),inhibition
1,CCOc1ccccc1NC(=O)c1cc(S(=O)(=O)N2CCC3(CC2)OCCO3)ccc1F,9.8% (inactive)
2,O=C(/C=C/NNC(=O)c1cccc(Br)c1)c1ccccc1,76.7% (active)
3,C=CCNC(=O)c1sc(SC)cc1-c1ccc(Cl)cc1,83.9% (active)
4,CCOC(=O)c1c(NC(=O)CSc2nnc(CN3CCOCC3)n2C)sc2c1CCCC2,48.7% (inactive)
5,Cc1nc(CNS(=O)(=O)c2ccc(Oc3ccccc3)cc2)cs1,73.1% (active)
6,O=C(CCc1ccc(S(=O)(=O)N2CCOCC2)cc1)Nc1ccc2ccccc2c1,62.6% (active)
7,CCC12CN3CC(CC)(CN(C1)C31C(=O)N(C)c3ccc(C)cc31)C2=O (configuration not stated),15.6% (inactive)
8,Cc1ccnc(N2CCCC(C(=O)Nc3cc(F)ccc3C)C2)n1 (configuration not stated),99.2% (active)
9,CCOc1ccc(C(CCc2ccccc2)NC(=O)c2ccc(OC)c(OC)c2)cc1OCC (configuration not stated),56.7% (active)
10,CCCCCn1c(SCCC(C)C)nc2c1c(=O)[nH]c(=O)n2C,8.6% (inactive)
11,COc1ccc2ccccc2c1CNCc1ccccn1,15.9% (inactive)
12,Cc1cc(NCc2ccco2)n2c(nc3ccccc32)c1C#N,0.2% (inactive)
13,CC(=O)c1c(C)n([O-])c2ccccc2[n+]1=O,-0.9% (inactive)
14,O=C(CCN1C(=O)COc2ccccc21)NCCCN1CCN(c2ccc(F)cc2)CC1,-10.1% (inactive)
15,CCOC(=O)C1CCN(Cc2coc3ccc(Cl)cc3c2=O)CC1,6.5% (inactive)
16,O=C(/C=C/c1ccc(Cl)cc1Cl)c1cccnc1,62.6% (active)
17,CCc1ccc2c(c1)cc(CN(C(=S)Nc1ccccc1Cl)C1CC1)c1nnnn12,-11.2% (inactive)
18,O=C(COC(=O)c1ccc2c(c1)OCCO2)NCc1ccccc1,6.9% (inactive)
19,COc1ccc(C(=O)CN2C(=O)NC(C)(c3ccc(C)cc3)C2=O)cc1OC (configuration not stated),1.3% (inactive)
20,CC(=O)c1cccc(NC(=O)C2CCCN2S(=O)(=O)c2cccc3nsnc23)c1 (configuration not stated),22.5% (inactive)
21,O=C(NCc1ccccn1)c1cc2ccccc2oc1=O,1.3% (inactive)

row,Structure (SMILES),inhibition
1,O=C(O)C1CCCN(S(=O)(=O)c2cccc3cccnc23)C1 (configuration not stated),-11.3% (inactive)
2,CCOC(=O)c1c(NC(=O)CSc2nnc(C)c(=O)[nH]2)sc2c1CCC2,-11.3% (inactive)
3,CCC(C)NC(=O)c1cc(Cl)ccc1OC (configuration not stated),22% (inactive)
4,CCN(CC)Cc1cc(C(C)=O)ccc1O,-2.4% (inactive)
5,CCN(c1ccc2c(c1)OCO2)S(=O)(=O)c1cc(Br)cc2c1N(C(=O)C1CC1)CC2,51.5% (active)
6,c1ccc(CCc2nc(-c3ccncc3)no2)cc1,97.5% (active)
7,CCC(C)NC(=O)c1c(N)n(/N=C/c2cccs2)c2nc3ccccc3nc12 (configuration not stated),13.8% (inactive)
8,COCCCN1C(=O)C(=O)/C(=C(/O)c2ccc3c(c2)CC(C)O3)C1c1cccnc1 (configuration not stated),4.2% (inactive)
9,Brc1cnc(N2CCCC2)nc1N1CCCCC1,1.7% (inactive)
10,COc1ccc(N2C(=O)C3CCCN3C2c2cccc(OC)c2)cc1 (configuration not stated),30.1% (inactive)
11,CC(C)OC(=O)C(C#N)c1nc2ccccc2nc1N1CCN(Cc2ccccc2)CC1 (configuration not stated),30.6% (inactive)
12,CCCN1CC=C2C(C#N)=C(N)C(C#N)(C#N)C(c3cc(OC)ccc3OC)C2C1 (configuration not stated),16.6% (inactive)
13,COc1ccccc1NC(=O)CC(NCCN(C)C)C(=O)O (configuration not stated),-1.5% (inactive)
14,COc1ccc(NC(=O)C(CC(C)C)NS(=O)(=O)c2ccc3c(c2)CCN3C(C)=O)cc1OC (configuration not stated),31.2% (inactive)
15,O=S(=O)(NCc1cccnc1)c1ccc(Br)s1,60.4% (active)
16,Cc1noc(C)c1CSCC(=O)Nc1nc2ccc(Oc3ccccc3)cc2s1,40.8% (inactive)
17,C=CCNC(=O)c1csc(-c2ccccc2)n1,67.4% (active)
18,Cn1nnnc1SCC(=O)N1CCN(Cc2ccccc2)CC1,38.9% (inactive)
19,CC1=C(C(=O)Nc2ccccc2)C(c2ccco2)C(C#N)=C(SCC(N)=O)N1 (configuration not stated),2.2% (inactive)
20,CCCNc1ncnc2sc(C)c(C)c12,29.6% (inactive)
